# Laboratory results: the supplement of paper PMC11732987, “Enantioselective OTUD7B fragment discovery through chemoproteomics screening and high-throughput optimisation” (Communications Chemistry, 2025)
# Unmarked numbers belong to inactive results.
# Key:
# Assay in all cases: log2 ratio of Biotin-Ahx-Ub-VS probe labelling (fragment/DMSO); higher = less target engagement (more negative = stronger competition), active = hit call of the paper (q ≤ 0.05, log2 ratio ≤ -1)
# Conditions in all cases: compound concentration: 200 uM; treatment time: 3 h
# USP42 = target: T1, USP42 (UniProt Q9H9J4)
# T1 sequence (whole entry): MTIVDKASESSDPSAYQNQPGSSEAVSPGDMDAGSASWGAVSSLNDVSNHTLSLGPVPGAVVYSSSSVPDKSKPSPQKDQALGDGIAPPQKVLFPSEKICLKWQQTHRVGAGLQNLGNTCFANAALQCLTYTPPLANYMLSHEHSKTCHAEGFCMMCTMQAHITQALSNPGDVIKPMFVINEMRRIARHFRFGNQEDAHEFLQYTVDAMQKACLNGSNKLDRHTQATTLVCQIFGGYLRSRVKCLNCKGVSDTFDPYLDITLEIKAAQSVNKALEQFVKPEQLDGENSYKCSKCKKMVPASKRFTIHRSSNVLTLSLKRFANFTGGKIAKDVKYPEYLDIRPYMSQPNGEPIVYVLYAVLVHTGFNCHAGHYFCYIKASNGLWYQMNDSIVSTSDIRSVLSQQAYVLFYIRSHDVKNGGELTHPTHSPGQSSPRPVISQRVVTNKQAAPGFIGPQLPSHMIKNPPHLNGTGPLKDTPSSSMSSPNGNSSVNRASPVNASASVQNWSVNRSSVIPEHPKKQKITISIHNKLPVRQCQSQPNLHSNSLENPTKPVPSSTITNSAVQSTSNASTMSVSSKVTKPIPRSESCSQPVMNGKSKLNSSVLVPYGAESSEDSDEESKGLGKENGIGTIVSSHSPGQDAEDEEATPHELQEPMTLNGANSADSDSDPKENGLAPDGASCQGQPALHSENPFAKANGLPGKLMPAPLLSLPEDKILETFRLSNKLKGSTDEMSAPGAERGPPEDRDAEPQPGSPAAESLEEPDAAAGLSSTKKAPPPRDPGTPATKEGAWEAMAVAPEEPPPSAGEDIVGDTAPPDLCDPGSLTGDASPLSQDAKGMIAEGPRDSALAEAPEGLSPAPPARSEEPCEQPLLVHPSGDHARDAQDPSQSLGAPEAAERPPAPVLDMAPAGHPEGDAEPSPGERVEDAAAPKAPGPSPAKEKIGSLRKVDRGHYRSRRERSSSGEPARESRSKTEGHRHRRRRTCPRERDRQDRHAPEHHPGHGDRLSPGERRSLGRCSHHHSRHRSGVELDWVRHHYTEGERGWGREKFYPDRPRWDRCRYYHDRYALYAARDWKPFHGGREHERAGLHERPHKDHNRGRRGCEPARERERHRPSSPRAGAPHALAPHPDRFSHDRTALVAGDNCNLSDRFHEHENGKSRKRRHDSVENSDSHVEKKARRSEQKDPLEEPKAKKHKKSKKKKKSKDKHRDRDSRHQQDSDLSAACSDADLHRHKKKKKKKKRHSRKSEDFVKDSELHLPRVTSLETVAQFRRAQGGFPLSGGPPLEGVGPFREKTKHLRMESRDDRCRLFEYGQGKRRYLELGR
# Outline: (§1)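 In triplicate, 495 µg of HEK293T lysate per sample was incubated with fragment at 200 µM or vehicle for 3 h. Biotin-Ahx-Ub-VS was then added to 0.5 µM final for 1 h, and labelled DUBs were captured with NeutrAvidin, digested with LysC and trypsin, and measured by diaPASEF LC-MS/MS. Data are average log2 fragment/vehicle ratios by unpaired t-test from global-median-normalised Spectronaut label-free quantities, restricted to proteins with ≥2 unique peptides.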
# USP46 = USP46 (UniProt P62068)
# Sequence of USP46 (P62068 whole entry): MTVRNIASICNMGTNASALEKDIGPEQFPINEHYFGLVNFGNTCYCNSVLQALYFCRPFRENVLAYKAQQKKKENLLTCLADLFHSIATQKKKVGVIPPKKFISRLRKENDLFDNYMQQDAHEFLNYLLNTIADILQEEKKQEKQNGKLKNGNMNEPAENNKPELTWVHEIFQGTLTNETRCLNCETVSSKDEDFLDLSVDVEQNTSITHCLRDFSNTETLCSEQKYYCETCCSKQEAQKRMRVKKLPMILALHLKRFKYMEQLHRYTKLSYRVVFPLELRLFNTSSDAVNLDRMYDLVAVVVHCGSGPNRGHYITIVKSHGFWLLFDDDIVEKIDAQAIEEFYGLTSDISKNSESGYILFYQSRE
# Outline: as §1
# USP47 = target: T2, USP47 (UniProt Q96K76)
# T2 sequence (whole entry): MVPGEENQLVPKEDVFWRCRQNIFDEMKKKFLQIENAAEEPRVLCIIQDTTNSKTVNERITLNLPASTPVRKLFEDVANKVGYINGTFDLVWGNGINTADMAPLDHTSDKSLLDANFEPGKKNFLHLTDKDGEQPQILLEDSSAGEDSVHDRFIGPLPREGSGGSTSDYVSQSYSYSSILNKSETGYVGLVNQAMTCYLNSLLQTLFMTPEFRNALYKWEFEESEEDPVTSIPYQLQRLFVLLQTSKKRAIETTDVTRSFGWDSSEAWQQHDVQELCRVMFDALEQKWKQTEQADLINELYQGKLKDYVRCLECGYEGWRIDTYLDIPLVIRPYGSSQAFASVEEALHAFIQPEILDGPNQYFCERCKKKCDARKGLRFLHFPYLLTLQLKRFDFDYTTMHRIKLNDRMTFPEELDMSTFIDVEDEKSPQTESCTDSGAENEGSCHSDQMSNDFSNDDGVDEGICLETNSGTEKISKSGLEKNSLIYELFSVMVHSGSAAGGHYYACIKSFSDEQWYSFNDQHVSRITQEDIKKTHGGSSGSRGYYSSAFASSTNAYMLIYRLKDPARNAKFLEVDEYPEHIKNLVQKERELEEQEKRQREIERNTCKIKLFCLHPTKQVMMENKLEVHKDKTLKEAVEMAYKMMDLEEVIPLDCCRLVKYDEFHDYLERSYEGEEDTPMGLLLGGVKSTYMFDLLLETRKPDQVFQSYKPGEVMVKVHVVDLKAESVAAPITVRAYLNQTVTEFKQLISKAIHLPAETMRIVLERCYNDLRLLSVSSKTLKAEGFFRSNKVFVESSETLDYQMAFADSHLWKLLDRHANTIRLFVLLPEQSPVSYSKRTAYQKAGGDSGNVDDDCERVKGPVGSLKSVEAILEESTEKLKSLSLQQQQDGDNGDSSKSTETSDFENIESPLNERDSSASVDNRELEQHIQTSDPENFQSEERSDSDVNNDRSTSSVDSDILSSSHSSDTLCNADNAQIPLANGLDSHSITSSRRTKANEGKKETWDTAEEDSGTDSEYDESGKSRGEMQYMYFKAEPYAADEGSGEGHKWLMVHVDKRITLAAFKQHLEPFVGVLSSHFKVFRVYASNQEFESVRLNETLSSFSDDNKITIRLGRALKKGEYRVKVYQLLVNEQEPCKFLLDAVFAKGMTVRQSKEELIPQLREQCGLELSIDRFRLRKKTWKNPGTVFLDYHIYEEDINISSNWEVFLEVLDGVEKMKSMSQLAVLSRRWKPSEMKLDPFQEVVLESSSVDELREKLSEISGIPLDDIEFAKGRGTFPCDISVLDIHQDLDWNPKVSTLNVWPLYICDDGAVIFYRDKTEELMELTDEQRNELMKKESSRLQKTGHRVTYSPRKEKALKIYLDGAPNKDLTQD
# Outline: as §1
# USP48 = target: T3, USP48 (UniProt Q86UV5)
# T3 sequence (whole entry): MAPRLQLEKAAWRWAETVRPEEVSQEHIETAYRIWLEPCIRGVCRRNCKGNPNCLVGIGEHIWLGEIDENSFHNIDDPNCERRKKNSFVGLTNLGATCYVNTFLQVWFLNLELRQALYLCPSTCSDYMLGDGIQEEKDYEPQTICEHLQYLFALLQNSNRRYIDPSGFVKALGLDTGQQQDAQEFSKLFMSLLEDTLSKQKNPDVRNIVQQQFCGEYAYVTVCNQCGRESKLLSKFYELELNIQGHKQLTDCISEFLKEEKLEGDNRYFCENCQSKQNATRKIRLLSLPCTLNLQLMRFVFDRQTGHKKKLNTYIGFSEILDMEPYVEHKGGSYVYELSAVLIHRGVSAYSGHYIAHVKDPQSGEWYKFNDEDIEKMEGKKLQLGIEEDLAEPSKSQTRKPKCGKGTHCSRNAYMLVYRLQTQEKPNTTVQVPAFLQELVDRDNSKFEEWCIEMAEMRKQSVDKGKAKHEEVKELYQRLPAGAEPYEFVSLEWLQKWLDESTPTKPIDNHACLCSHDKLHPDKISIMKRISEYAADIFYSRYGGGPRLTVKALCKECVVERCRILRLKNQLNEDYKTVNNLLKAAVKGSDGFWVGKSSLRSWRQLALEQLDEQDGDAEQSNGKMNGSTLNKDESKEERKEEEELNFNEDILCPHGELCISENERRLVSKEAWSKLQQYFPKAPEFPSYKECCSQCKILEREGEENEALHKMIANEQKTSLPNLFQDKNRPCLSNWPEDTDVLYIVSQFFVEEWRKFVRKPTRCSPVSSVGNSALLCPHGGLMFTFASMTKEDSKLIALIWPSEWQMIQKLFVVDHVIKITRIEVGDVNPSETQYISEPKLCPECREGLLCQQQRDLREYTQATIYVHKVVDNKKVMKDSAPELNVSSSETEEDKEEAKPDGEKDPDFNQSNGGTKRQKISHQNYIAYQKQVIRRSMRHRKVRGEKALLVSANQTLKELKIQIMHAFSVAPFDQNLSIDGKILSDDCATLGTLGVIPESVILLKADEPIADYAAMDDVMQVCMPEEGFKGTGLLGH
# Outline: as §1
# USP5 = target: T4, USP5 (UniProt P45974)
# T4 sequence (whole entry): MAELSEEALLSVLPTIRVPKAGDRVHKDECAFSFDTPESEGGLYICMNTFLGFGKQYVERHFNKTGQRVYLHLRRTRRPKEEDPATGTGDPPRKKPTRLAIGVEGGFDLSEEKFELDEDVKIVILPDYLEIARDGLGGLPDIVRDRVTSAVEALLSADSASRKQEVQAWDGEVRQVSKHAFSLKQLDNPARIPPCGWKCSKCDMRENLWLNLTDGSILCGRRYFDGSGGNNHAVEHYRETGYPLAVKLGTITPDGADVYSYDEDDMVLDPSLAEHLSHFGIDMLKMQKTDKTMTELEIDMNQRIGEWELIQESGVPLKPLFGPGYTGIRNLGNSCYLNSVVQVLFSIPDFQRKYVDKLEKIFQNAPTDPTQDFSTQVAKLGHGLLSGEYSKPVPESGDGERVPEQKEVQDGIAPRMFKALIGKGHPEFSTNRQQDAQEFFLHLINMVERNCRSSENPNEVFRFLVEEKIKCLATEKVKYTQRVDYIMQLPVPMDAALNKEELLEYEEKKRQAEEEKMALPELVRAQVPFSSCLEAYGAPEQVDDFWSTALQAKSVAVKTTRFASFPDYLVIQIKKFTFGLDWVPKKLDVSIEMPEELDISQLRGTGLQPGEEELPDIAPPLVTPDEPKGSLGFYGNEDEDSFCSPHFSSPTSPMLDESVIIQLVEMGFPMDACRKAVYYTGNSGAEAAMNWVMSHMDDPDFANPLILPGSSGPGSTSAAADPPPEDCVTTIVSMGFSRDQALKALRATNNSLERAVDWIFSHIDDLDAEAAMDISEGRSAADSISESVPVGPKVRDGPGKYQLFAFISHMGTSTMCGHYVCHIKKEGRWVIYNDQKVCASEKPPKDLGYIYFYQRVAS
# Outline: as §1
# USP54 = USP54 (UniProt Q70EL1)
# Sequence of USP54 (Q70EL1 whole entry): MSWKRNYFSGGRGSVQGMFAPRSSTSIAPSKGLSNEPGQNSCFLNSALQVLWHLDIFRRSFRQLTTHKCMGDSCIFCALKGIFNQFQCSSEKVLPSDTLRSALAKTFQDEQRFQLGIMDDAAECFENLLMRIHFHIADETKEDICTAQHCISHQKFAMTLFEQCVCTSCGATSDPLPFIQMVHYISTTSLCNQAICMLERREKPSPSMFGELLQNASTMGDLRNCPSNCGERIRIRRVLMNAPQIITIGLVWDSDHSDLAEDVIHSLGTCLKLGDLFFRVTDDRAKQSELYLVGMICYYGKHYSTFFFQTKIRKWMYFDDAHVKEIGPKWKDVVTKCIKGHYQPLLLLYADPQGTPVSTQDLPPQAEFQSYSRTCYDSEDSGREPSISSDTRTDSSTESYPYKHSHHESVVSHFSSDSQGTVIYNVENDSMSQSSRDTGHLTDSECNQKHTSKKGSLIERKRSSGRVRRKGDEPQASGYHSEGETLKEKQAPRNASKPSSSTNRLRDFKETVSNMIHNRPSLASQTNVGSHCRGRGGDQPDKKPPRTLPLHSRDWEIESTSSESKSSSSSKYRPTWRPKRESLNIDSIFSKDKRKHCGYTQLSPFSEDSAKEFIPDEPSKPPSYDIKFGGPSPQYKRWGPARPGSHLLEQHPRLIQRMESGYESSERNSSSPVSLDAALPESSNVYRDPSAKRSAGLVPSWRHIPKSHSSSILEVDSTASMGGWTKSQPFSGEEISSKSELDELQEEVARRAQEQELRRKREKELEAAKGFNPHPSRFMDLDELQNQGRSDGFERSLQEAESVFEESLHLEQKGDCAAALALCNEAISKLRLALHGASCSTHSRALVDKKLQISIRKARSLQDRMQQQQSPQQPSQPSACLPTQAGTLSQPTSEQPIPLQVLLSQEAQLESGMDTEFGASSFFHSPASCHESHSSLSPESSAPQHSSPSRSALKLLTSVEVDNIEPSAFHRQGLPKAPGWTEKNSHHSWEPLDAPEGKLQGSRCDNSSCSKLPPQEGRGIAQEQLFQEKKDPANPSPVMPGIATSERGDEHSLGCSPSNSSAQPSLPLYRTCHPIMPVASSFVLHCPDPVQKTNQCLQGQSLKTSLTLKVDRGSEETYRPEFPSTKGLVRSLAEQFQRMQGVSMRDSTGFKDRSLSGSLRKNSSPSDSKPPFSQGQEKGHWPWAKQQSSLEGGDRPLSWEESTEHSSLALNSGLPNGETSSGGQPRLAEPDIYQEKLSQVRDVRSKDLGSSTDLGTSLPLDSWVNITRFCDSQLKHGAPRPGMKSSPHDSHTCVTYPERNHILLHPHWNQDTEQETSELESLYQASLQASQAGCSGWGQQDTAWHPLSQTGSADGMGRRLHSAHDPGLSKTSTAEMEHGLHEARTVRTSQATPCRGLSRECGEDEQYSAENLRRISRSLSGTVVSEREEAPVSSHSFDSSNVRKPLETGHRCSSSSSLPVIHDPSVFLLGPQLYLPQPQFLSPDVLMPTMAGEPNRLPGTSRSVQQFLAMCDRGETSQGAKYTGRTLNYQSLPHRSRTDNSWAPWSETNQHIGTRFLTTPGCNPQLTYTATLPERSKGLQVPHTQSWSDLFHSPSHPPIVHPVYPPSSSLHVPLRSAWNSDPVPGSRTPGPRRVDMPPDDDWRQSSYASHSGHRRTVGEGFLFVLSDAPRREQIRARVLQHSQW
# Outline: as §1
# USP7 = USP7 (UniProt Q93009)
# Sequence of USP7 (Q93009 whole entry, looked up): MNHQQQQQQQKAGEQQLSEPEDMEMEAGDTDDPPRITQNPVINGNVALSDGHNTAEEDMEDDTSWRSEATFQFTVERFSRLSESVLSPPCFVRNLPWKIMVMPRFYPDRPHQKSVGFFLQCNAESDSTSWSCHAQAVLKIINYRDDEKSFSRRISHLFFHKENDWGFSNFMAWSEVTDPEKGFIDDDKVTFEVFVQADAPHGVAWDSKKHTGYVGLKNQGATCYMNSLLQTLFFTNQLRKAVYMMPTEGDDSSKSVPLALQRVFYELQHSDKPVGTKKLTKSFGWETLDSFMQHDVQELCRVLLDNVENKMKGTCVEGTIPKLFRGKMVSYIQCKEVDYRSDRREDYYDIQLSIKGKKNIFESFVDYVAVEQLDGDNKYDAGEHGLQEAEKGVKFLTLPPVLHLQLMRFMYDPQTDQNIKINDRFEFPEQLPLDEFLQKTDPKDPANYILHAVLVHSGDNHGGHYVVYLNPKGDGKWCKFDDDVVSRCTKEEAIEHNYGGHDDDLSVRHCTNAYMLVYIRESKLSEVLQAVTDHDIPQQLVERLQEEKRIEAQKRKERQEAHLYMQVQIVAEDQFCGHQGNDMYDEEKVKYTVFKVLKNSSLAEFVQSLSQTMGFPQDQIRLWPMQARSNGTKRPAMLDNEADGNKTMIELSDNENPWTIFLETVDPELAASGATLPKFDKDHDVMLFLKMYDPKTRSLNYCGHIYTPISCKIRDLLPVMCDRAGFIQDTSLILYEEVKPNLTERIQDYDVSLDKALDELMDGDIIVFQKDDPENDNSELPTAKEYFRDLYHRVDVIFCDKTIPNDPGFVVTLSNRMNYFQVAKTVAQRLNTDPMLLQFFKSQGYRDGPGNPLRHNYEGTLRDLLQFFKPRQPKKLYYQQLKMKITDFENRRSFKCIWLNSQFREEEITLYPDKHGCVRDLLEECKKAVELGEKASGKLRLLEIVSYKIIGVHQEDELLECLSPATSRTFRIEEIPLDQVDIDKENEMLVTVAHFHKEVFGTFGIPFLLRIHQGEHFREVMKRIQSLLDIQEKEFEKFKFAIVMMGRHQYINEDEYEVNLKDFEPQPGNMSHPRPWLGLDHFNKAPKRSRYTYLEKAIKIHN
# Outline: as §1
# USP8 = target: T5, USP8 (UniProt P40818)
# T5 sequence (whole entry): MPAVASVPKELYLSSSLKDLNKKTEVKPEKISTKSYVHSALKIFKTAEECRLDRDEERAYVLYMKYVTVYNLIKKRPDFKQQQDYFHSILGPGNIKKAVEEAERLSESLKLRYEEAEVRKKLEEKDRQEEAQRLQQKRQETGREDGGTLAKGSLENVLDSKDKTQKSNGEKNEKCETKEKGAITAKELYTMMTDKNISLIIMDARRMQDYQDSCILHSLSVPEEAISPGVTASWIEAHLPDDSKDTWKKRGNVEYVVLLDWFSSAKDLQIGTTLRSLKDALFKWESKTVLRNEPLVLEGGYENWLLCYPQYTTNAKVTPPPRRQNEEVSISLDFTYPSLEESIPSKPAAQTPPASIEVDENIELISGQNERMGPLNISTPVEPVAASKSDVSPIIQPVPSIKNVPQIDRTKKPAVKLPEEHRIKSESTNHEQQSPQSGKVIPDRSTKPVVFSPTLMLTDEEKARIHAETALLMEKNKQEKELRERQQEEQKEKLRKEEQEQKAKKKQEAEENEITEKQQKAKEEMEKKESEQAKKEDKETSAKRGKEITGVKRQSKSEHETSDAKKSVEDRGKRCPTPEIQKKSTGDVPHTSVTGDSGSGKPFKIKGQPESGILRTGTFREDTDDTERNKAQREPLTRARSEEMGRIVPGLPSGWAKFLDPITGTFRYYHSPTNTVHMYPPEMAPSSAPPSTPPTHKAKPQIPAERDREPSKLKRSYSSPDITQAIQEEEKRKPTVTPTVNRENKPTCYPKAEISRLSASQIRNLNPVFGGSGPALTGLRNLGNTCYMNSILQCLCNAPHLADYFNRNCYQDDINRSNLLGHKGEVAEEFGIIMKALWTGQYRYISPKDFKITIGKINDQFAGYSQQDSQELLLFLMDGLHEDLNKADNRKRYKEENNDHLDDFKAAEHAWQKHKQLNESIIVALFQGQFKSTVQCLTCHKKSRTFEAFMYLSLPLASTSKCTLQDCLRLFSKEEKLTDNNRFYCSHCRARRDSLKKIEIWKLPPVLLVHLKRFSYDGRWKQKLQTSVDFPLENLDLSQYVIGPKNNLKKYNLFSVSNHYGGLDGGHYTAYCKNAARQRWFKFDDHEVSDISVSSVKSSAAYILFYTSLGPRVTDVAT
# Outline: as §1
structure (smiles),measurement,setting,value
Cl.Cn1ncc2c1CCCC2NC(=O)CCl (stereo not drawn),log2 ratio of Biotin-Ahx-Ub-VS probe labelling,USP42,0.564
same,log2 ratio of Biotin-Ahx-Ub-VS probe labelling,USP46,-0.0969
same,log2 ratio of Biotin-Ahx-Ub-VS probe labelling,USP47,-1.12 (active)
same,log2 ratio of Biotin-Ahx-Ub-VS probe labelling,USP48,-0.07
same,log2 ratio of Biotin-Ahx-Ub-VS probe labelling,USP5,-0.277
same,log2 ratio of Biotin-Ahx-Ub-VS probe labelling,USP54,0.656
same,log2 ratio of Biotin-Ahx-Ub-VS probe labelling,USP7,-0.377
same,log2 ratio of Biotin-Ahx-Ub-VS probe labelling,USP8,0.0774
